From PubChem
Compounds with a hit are over-represented: about 17% of the library has one in this group of screens.
DT40 TDP1 CPT: DT40-hTDP1 cell growth loss with CPT. chicken DT40 Tdp1-/-;hTDP1 cells + 20 nM CPT, ATP luminescence, 48 h. Potency, µM (top dose mostly 46.2 µM), hits mostly inhibitors. 420,000 tested, 12% active. AID 686979; note: nearly all actives have a fitted effect of over 55% in size
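Cell growth measured by CellTiter-Glo luminescence after a minimum 48 h, 37 C compound exposure with 20 nM CPT in Tdp1-knockout DT40 cells stably expressing hTDP1, seeded 400/well; qHTS titration format.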
TDP1 cell noCPT: qHTS for Inhibitors of human tyrosyl-DNA phosphodiesterase 1 (TDP1): qHTS in cells in absence of CPT | DT40 Tdp1-/- hTDP1 cells, no CPT, ATP luminescence, 48 h | Potency, µM (top dose mostly 46.2 µM), usual class: inhibitors | 420,000 tested, 15% active; note: nearly all actives have a fitted effect of over 55% in size
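Chicken DT40 Tdp1-/- cells complemented with human TDP1, screened without camptothecin (DMSO vehicle only), 400 cells/well. Compounds pin-transferred, cells incubated at 37 °C for at least 48 hr. Growth read as ATP-dependent luminescence (CellTiter-Glo, 30 min at RT).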
ClpP mod: qHTS Assay for Activators of ClpP; AID 651965, 2013; Potency, µM (highest dose often 57.5 µM); ATP-dependent Clp protease proteolytic subunit (Bacillus subtilis (strain 168)), P80244; purified B. subtilis ClpP, FRET peptide cleavage, 20 min; 340,000 tested, 1.9% active; active = well fitted falling curve with a large enough effect; inconclusive = small, poorly fitted or top-dose-only effect; inactive = no such curve, though single readings can be large or run the other way; note: the source files actives as falling curves though it sought activators and does not explain the sign; nearly all actives have a fitted effect of over 65% in size
Target sequence (P80244 whole entry, looked up): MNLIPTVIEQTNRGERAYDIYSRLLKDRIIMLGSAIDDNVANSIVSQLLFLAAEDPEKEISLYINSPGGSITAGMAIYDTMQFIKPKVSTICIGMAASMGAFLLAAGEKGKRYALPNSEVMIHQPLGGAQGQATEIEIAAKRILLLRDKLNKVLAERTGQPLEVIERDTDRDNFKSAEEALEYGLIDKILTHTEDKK
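Buffer: 100 mM Tris/HCl pH8, 100 mM KCl, 0.05% low protease BSA, 2.5% glycerol, 0.01% Tween-20. ClpP 10 microg/mL final; 20 min RT; delta FRET normalized to ADEP and DMSO controls.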
TDP1 block: inhibitors of human tyrosyl-DNA phosphodiesterase TDP1; Potency, µM (series often up to 130 µM), hits mostly inhibitors; recombinant TDP1, AlphaScreen DNA substrate cleavage; Q9NUW8; 350,000 tested, 0.28% active; note: nearly all actives have a fitted effect of over 40% in size
Target sequence (Q9NUW8 whole entry, looked up): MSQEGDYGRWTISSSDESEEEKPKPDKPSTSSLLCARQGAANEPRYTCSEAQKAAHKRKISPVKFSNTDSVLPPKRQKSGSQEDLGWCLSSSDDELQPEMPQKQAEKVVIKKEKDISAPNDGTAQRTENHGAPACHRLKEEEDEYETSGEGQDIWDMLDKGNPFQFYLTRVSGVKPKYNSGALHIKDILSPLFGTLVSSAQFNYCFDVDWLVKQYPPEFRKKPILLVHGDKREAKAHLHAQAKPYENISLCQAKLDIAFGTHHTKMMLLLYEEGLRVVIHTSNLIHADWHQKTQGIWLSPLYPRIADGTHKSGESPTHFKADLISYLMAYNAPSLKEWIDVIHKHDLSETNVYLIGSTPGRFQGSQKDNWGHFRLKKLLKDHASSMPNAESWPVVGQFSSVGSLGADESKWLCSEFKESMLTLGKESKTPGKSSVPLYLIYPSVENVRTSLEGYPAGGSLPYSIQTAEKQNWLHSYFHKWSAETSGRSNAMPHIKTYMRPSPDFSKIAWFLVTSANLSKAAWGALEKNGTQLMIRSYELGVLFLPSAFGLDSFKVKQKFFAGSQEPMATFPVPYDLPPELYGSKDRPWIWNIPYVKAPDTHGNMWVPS
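Recombinant E. coli-expressed Tdp1 (1 nM) preincubated with compound 15 min at RT, then 5'-biotin/3'-phosphotyrosine-FITC DNA substrate (15 nM) added for 5 min. AlphaScreen beads (10 ug/ml) added, 10 min RT; tyrosine-FITC cleavage read as signal loss.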
Each line names hits and unclear results; the compound was inactive in the other large screens. Unless noted, calls come from the whole dose curve; as a rule, active = well fitted curve in the direction sought with a large enough effect; inconclusive = small, poorly fitted or top-dose-only effect, or another doubt; inactive = no such curve, though single readings can be large; an effect the other way counts as inactive or inconclusive.

COc1ccc(CN2C(=O)C(CC(=O)NC3CCCCC3)CC(C(=O)N(C(C)C)C(C)C)=C2C)cc1 (stereo unspecified)	DT40 TDP1 CPT inconclusive, TDP1 cell noCPT 15µM (no result: TDP1 block)
CCOC(=O)C1CCCN(c2nc3c(S(=O)(=O)c4ccc(CC)cc4)nnn3c3ccc(Cl)cc23)C1 (stereo unspecified)	DT40 TDP1 CPT inconclusive, TDP1 cell noCPT inconclusive
CC(=O)Nc1ccc(NC(=O)CSc2nc3ccccc3nc2N2CCOCC2)cc1	none
CCCCN(Cc1cccs1)S(=O)(=O)c1cc(-c2cc(C)no2)ccc1C	DT40 TDP1 CPT inconclusive, TDP1 cell noCPT inconclusive
Cn1c(C(=O)N2CCN(c3ccccc3)CC2)cc2cc(Cl)ccc21	none
COc1ccc(Cn2c(C(=O)O)c(CNCc3ccc(C)o3)c3ccc(OC)cc32)cc1	DT40 TDP1 CPT 23µM
CN1CCC(=C2c3ccccc3CCc3cccnc32)CC1	none (no result: ClpP mod, TDP1 block)
CSc1ccccc1NC(=O)CN(C)CC(=O)Nc1cc(C)ccc1C	TDP1 cell noCPT 21µM (no result: ClpP mod)
CCc1ccc(NC(=O)Cn2c3[n+](c4c(F)c(F)ccc42)CCCCC3)cc1	DT40 TDP1 CPT 2.59µM, TDP1 cell noCPT 5.8µM (no result: ClpP mod)
CCc1ccc(OCCOCC(O)CN2CCN(Cc3ccc(Cl)cc3)CC2)cc1 (stereo unspecified)	DT40 TDP1 CPT 18µM, TDP1 cell noCPT inconclusive
CCOC(=O)c1cc2c(=O)n3ccccc3nc2n(Cc2ccco2)c1=NC(=O)c1ccc(C)c(C)c1	TDP1 cell noCPT inconclusive
COc1ccccc1-c1c(C)nn2c(N3CCC(C(N)=O)CC3)cc(C)nc12	none
O=C(CCc1ccc(Oc2cc([N+](=O)[O-])cc([N+](=O)[O-])c2)cc1)N1CCCCCC1	DT40 TDP1 CPT 18µM, TDP1 cell noCPT inconclusive
Fc1ccc(NC(=S)NN=C2CCCCCC2)cc1	DT40 TDP1 CPT inconclusive, TDP1 cell noCPT inconclusive
CCSc1ncc(/C=N/Nc2ccccc2)n1C	DT40 TDP1 CPT 23µM, TDP1 cell noCPT 16µM
Cc1noc(C)c1-c1ccc(C(=O)Nc2cccc(C(F)(F)F)c2)c2occc12	DT40 TDP1 CPT 16µM, TDP1 cell noCPT 21µM, ClpP mod inconclusive (no result: TDP1 block)
CC1(C(=O)NS(=O)(=O)c2ccccc2Cl)CCN1C(=O)c1cccc2ccccc12 (stereo unspecified)	none (no result: TDP1 block)
Cc1onc(-c2ccccc2Cl)c1C(=O)NCc1nnnn1-c1ccc(F)c(F)c1	none (no result: TDP1 block)
CNC(=O)C1Cc2c(-c3ccccc3Oc3ccccc3)ccnc2O1 (stereo unspecified)	DT40 TDP1 CPT inconclusive (no result: TDP1 block)
CCOC(=O)c1ccccc1NC(=O)CN(c1ccccc1OCC)S(C)(=O)=O	DT40 TDP1 CPT inconclusive, TDP1 cell noCPT inconclusive
Cc1cc(=O)oc2n[nH]c(-c3ccccc3)c12	ClpP mod 25µM
COC(=O)c1ccc(Cn2c(SCc3ccccc3)nc3ccncc32)cc1	DT40 TDP1 CPT inconclusive, TDP1 cell noCPT 21µM
CCOc1cc(/C=N/Nc2cccc(C(=O)O)c2)ccc1OC(=O)c1ccccc1	TDP1 cell noCPT inconclusive (no result: ClpP mod)
CCOc1ccccc1NC(=O)c1nc(SC(C)C)ncc1Cl	DT40 TDP1 CPT inconclusive, TDP1 cell noCPT 18µM
CCCNC(=O)C1(CC2CC(c3ccccc3)=NO2)CCN(C(=O)C2(C)CC2)CC1 (stereo unspecified)	none (no result: TDP1 block)
Cc1ccc(C(c2nc3ccccc3[nH]2)n2c(-c3ccccc3)nc3ccccc32)cc1 (stereo unspecified)	DT40 TDP1 CPT inconclusive, TDP1 cell noCPT inconclusive (no result: TDP1 block)
Cc1ccc(CNC(=O)CCN2C(=O)C(C)Oc3ccc(C)cc32)cc1 (stereo unspecified)	DT40 TDP1 CPT inconclusive, TDP1 cell noCPT inconclusive
Cc1nn(CC(=O)NCCCN2CCC(Cc3ccccc3)CC2)c(=O)c2cc(-c3ccccc3)nn12	DT40 TDP1 CPT 18µM, TDP1 cell noCPT 18µM
CC(=O)c1cccc(Nc2nc(-c3cccc([N+](=O)[O-])c3)cs2)c1	DT40 TDP1 CPT inconclusive, TDP1 cell noCPT inconclusive
COc1cc(/C=C2\N=C(C)OC2=O)cc(Cl)c1OC(C)=O	DT40 TDP1 CPT 15µM, TDP1 cell noCPT inconclusive (no result: TDP1 block)
O=C(COc1ccccc1)Nc1cccc(-c2cn3cccnc3n2)c1	DT40 TDP1 CPT 21µM, TDP1 cell noCPT inconclusive
O=C1Nc2ccccc2N(C(=O)c2ccc(-c3ccccc3)cc2)C1c1nc2ccccc2[nH]1 (stereo unspecified)	DT40 TDP1 CPT inconclusive, TDP1 cell noCPT 21µM, ClpP mod inconclusive (no result: TDP1 block)
O=C1C=C(c2ccccc2)C(=O)N1Nc1ccccc1	DT40 TDP1 CPT 4.1µM, TDP1 cell noCPT 5.8µM
Cc1noc(C)c1C(=O)N1CCC2(CCCN(Cc3ccccc3)C2)CC1	none (no result: ClpP mod, TDP1 block)
COc1ccc(C(=O)Nc2cc(-c3ccccc3)nn2-c2ccccc2F)cc1	DT40 TDP1 CPT 23µM, TDP1 cell noCPT inconclusive (no result: TDP1 block)
CC(=O)Nc1ccc(Nc2ccc([N+](=O)[O-])cn2)cc1	DT40 TDP1 CPT inconclusive, TDP1 cell noCPT 9.2µM (no result: ClpP mod, TDP1 block)
Cc1ccc(CNC(=O)Cc2noc3ccccc23)cc1	TDP1 cell noCPT inconclusive
O=C(C=Cc1ccccn1)c1ccccc1	DT40 TDP1 CPT 3.26µM, TDP1 cell noCPT 2.91µM (no result: ClpP mod, TDP1 block)
CC(C)(C)c1ccc(/C=C/C(=O)Nc2ccc(S(N)(=O)=O)cc2)cc1	DT40 TDP1 CPT 6.51µM, TDP1 cell noCPT 8.2µM (no result: TDP1 block)
CC(CNC(=O)c1ccc(CSc2nc3ccncc3n2Cc2ccccc2)cc1)c1ccccc1 (stereo unspecified)	DT40 TDP1 CPT inconclusive, TDP1 cell noCPT inconclusive
COc1cccc(-n2sc3c(c2=S)-c2cc(OC)ccc2NC3(C)C)c1	DT40 TDP1 CPT inconclusive, TDP1 cell noCPT inconclusive
OC(CNCCN1CCNCC1)Cc1ccccc1 (stereo unspecified)	none (no result: TDP1 block)
COc1ccc(O)c(C(=O)CC(=O)c2ccccc2C)c1	DT40 TDP1 CPT 7.3µM, TDP1 cell noCPT 5.8µM (no result: ClpP mod)
CCOC1=C2[C@H](c3ccc(CC)cc3)N(S(=O)(=O)c3ccc(C)cc3)C[C@H]2C(C#N)(C#N)C(C#N)(C#N)C1	DT40 TDP1 CPT 3.66µM, TDP1 cell noCPT 3.26µM, ClpP mod inconclusive (no result: TDP1 block)
CCc1nc(SCC(=O)c2cccs2)c2oc3ccccc3c2n1	DT40 TDP1 CPT inconclusive, TDP1 cell noCPT 18.4µM
O=C(NCc1cccnc1)NC(=O)c1ccc(Cl)cc1	DT40 TDP1 CPT inconclusive, TDP1 cell noCPT inconclusive
Cc1cc(C)c2cc(CN(CCO)Cc3nnnn3Cc3ccc(F)cc3)c(=O)[nH]c2c1	ClpP mod 20µM
C=C(C)CSc1nc2sc3c(c2c(=O)n1-c1ccc(C)cc1)CCN(C)C3	DT40 TDP1 CPT 18µM, TDP1 cell noCPT 12µM (no result: TDP1 block)
